Laboratory results from PubChem BioAssay (NCI).
Where “and” joins values, the source holds several entries; their conditions need not be identical. Equal values may be shown once. The panel holds about 79,000 compounds, 15% with a hit somewhere; the sample as a whole holds those more often. Unmarked numbers belong to inactive results. Calls of active or inactive are those of the source. Rule as the data show it: active = growth inhibition above about 70%; inactive = the rest.

What was measured:
[1] = NCI Yeast Anticancer Drug Screen. Data for the rad50 strain (AID 155);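 also: 0% = growth of vehicle-only cultures of the same strain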; settings: S. cerevisiae rad50 strain growth inhibition; at 50.0 µM; active compounds read high
Procedure, shortened: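 Growth of the mutant yeast was measured after compound exposure and referenced to vehicle-treated cultures.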

[2] = NCI Yeast Anticancer Drug Screen. Data for the mec2-1 strain (AID 157); settings: S. cerevisiae mec2-1 strain, at 50.0 µM, active compounds read high
Procedure, shortened: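 Vehicle-treated cultures served as reference for growth inhibition of compound-exposed mec2-1 yeast.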

[3] = NCI Yeast Anticancer Drug Screen. Data for the sgs1 mgt1 strain (AID 161);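 also: 0% = growth of cultures given vehicle only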; settings: S. cerevisiae sgs1 mgt1 strain, at 50.0 µM, active compounds read high
Procedure, shortened: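 Read-out: growth inhibition vs vehicle controls. Cells: mutant yeast strain deficient in DNA damage repair.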

[4] = NCI Yeast Anticancer Drug Screen. Data for the cln2 rad14 strain (AID 165);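 also: 0% = growth equal to vehicle treated cultures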; settings: S. cerevisiae cln2 rad14 strain, at 50.0 µM, active compounds read high
Procedure, shortened: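 Each compound was tested on cln2 rad14 yeast. Inhibition of growth was calculated against vehicle-exposed controls.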

[5] = NCI Yeast Anticancer Drug Screen. Data for the bub3 strain (AID 167); settings: S. cerevisiae bub3 mutant strain, at 50.0 µM, active compounds read high
Procedure, shortened: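 Whole-cell yeast assay. The mutant strain was incubated with compounds, and growth inhibition was determined by comparison with vehicle-treated cells.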

[6] = NCI Yeast Anticancer Drug Screen. Data for the mlh1 rad18 strain (AID 175); settings: S. cerevisiae mlh1 rad18 strain growth inhibition; at 50.0 µM; active compounds read high
Procedure, shortened: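 Vehicle-treated cultures served as the reference for growth inhibition in a yeast strain carrying DNA damage repair alterations exposed to each compound.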

| Compound | growth inhibition [1] | growth inhibition [2] | growth inhibition [3] | growth inhibition [4] | growth inhibition [5] | growth inhibition [6] |
| --- | --- | --- | --- | --- | --- | --- |
| CC(Br)C(=O)NC(C)C(=O)O (configuration not stated) | -19.6% and -15.2% | -16.6% and -19.9% | -12.4% | 5.75% | -17.6% | -28.6% and -21.2% |
| O=C(O)c1ccc(Cl)c(Cl)c1 | 1.7% | -5.4% | 3.9% | -14.2% | 5.95% | 0.45% |
| O=c1cccc2n1CC1CNC[C@H]2C1 | 16.6% | 9.5% | 5.8% | 7.75% | 12.6% | -4.85% |
| C[N+]1([O-])[C@H]2CC(OC(=O)[C@H](CO)c3ccccc3)C[C@H]1[C@H]1O[C@H]12 (some centres not stated) | -9.75% | -3.35% | -14.9% | -26.5% | -34.2% | -10.1% |
| CC(=O)OC1CCC2(C)C(=CC=C3C4CCC(=O)C4(C)CCC32)C1 (configuration not stated) | 5.85% and 8.55% | 44.6% and 36.8% | -5.15% and 3.5% | 3% and 2.9% | 35.1% and 34.3% | 22.5% and 10.2% |
| CCCCCC[C@@H](O)[C@@H]1C2=C(C[C@H]([C@H](O)[C@@H]3CC=CC(=O)O3)CC3=C(C(=O)OC3=O)[C@@H]1O)C(=O)OC2=O | 20.6% | 2.75% | 26.7% | 9.5% | 16.7% | 19.6% |
| O=[N+]([O-])c1ccc(C2C3C(c4ccccc4)=NCCCN32)cc1 (configuration not stated) | -0.2% | 12.2% | -8% | -15.2% | -12.2% | -14.7% |
| Cc1ccc(N)c(C)c1 | -2.05% | -5.65% | -1.5% | -3.8% | 3.2% | -13.2% |
| CC(C)OP(=O)(CP(=O)(OC(C)C)OC(C)C)OC(C)C.[CH3][Sn]([Br])([Br])[Br] | -27.4% | -23.6% | -32.5% | 6.7% | -19.1% | -23% |
| NC(=O)C1(Cl)CCCCC1 | -11.8% | -22.8% | -20.8% | -11.2% | -6.1% | -6.25% |
| CCC(C)(C)OC(=O)CCl | -0.25% | 1.25% | 7.8% | 5.2% | 36.7% | -5.15% |
| CN(C)P1(=S)NCC(C(C)(C)C)CO1 (configuration not stated) | 10.2% | -40.1% | -10.9% | 11.2% | 18.5% | -43.4% |
| CC1(C)CCC(C)(C)c2c1ccc(O)c2Cc1c(O)ccc2c1C(C)(C)CCC2(C)C | 3.55% | -30.8% | -39% | -17.2% | -41.2% | -6.8% |
| COc1ccc(CC2C3=C(CCCC3)CCN2C)cc1 (configuration not stated) | 45.2% | 21.9% | 28.6% | 21.8% | 17.6% | -25.8% |
| O=C([O-])C(F)(F)F.O=[N+]([O-])O.[Co+3].[NH2-].[NH2-].[NH2-].[NH2-].[NH2-] | 5.25% | 2% | 7.7% | -5.65% | 5% | 39.6% |
| [Cl][Hg][c]1ccccc1N=Nc1ccccc1I | 99.2% (active) | 98.8% (active) | 99.2% (active) | 98.8% (active) | 99.3% (active) | 99.2% (active) |
| CNC1(c2ccccc2)CC1 | 24.9% | -12.2% | 0.95% | -60.9% | 15.2% | -7.05% |
| CC(=O)OC1CC(OC2C(O)CC(OC3C(O)CC(OC4CCC5(C)C(CCC6C5CCC5(C)C(C7=CC(=O)OC7)C(O)CC65O)C4)OC3C)OC2C)OC(C)C1OC1OC(CO)C(O)C(O)C1O (configuration not stated) | 18.1% | 8.8% | -12.8% | 8.1% | 21.8% | 10.8% |
| CC1=CC(C)C/C=C/C2C3OC3(C)C(C)C3C(Cc4c[nH]c5ccccc45)NC(=O)C23C(=O)C=CC(=O)C1O (configuration not stated) | 88.4% (active) | 92.5% (active) | 92.6% (active) | 91% (active) | 91.3% (active) | 92.1% (active) |

| Compound | growth inhibition [1] | growth inhibition [2] | growth inhibition [3] | growth inhibition [4] | growth inhibition [5] | growth inhibition [6] |
| --- | --- | --- | --- | --- | --- | --- |
| CC(Cl)(Cl)[N+](=O)[O-] | 33.7% | -22.5% | -8.05% | -60.1% | -10.2% | 21.1% |
| CCCCCCCCCCCCC(=O)O.[Pb] | 1.45% | 10.2% | -14.4% | 24.2% | -2.05% | 3.35% |
| CN1C(=O)C(=Cc2cccc([N+](=O)[O-])c2)C(=O)N(C)C1=O | 17.4% | 14.3% | 2.15% | 26.1% | 10.8% | -9.55% |
| O=C(CCl)NC1CCCCC1 | 9.7% | -8.45% | 7.15% | -4.25% | 10.9% | -6.45% |
| O=[As](O)(O)c1cc(N=Nc2ccc(-c3ccc(N=Nc4cc([As](=O)(O)O)c(O)cc4O)cc3)cc2)c(O)cc1O | 0.1% | 44% | 33.2% | -19.7% | -4.2% | 25.4% |
| [CH3][Sb]1([Cl])[CH2]CC[CH2]1 | 0.2% | 26.1% | -5.6% | -3.1% | 32.5% | 27% |
| CCOP(=O)(CCBr)Oc1ccc([N+](=O)[O-])cc1 (configuration not stated) | -17.9% | 11.8% | -16.4% | -2.6% | 7.3% | -20% |
| CCOP(=S)(OCC)Oc1ccccc1 | -3.8% | -14.5% | -15.2% | -7.6% | -20.9% | 3.5% |
| CC(C)CC(=O)[O-].N.N.N.N.N.[Co+3].[O-][Cl+3]([O-])([O-])[O-] | -4.85% | 23.4% | -19.6% | 21.8% | -10.1% | -19.1% |
| COC1=CC2C3Cc4c(-c5cc(OC)c(O)c6c5CC5C7C=C(OC)C(=O)CC67CCN5C)cc(OC)c(O)c4C2(CCN3C)CC1=O (configuration not stated) | -2.7% and -3.05% | 1.25% and 2.55% | -2.75% and -13.1% | 0.25% and -10.2% | -2.45% and -0.65% | 3.7% and 12.1% |
| COC1=CCC2=C(CC[C@H]3[C@H]2CCP3C)C1 (some centres not stated) | 8.65% | -10.8% | -7.85% | -17.9% | 0.9% | 5.25% |
| CC12CCC(O)CC1CCC1C2CCC2(C)C(C3=CC(=O)OC3)CCC12O (configuration not stated) | -42.8% | -33.6% | -18.8% | -10.2% | -23.2% | -20.1% |
| CC(C)Oc1ccccc1OC(=O)N(C)C=O | -15.9% | -2.7% | -6.8% | -18% | -17.3% | -15.4% |
| Cc1ccc(O)cc1 | -27.4% | 24.1% | -22% | -31.2% | 1.1% | -30.1% |
| CC1(C(=O)O)C2[Se]c3cc[se]c3C2C1(C)C(=O)O (configuration not stated) | -2.5% | 9.8% | -8.15% | -20.8% | 1% | -4.7% |
| C1CN([PH+](N2CC2)N2CC2)CCO1.C1CN([PH+](N2CC2)N2CC2)CCO1.[I][Pd][I] | 3.9% | 6.7% | -5.7% | -8.05% | 0% | -4.4% |
| Cc1c([N+](=O)[O-])cc2c(c1[N+](=O)[O-])C(C)(C)CC2(C)C | -18.9% | -22.5% | -9.2% | 10.4% | 14.8% | -6.3% |
| CCCCCCCC(=O)O.[Pb] | 3.55% | 5.55% | 3% | 13.9% | -6% | 14.8% |
